The supplement of paper PMC6555819

Tests used:
Assay in all cases: PBM binding z-score (relative to random genomic background probes); higher = stronger binding; sequences stand for … in GC…GCGATTGACAGCGTAGAATGAAGG
[1] = test system: FXR:RXRa (NR concentration 270 nM, RXRa partner concentration 90 nM)
Procedure, shortened: (§1)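 Regression normalization was applied to scanned fluorescence from custom Agilent 4×180K protein-binding microarrays. Before scanning, arrays were incubated 1 h with ligand-free nuclear receptor dimers, and binding was detected with antibodies against each partner (one per run). Binding z-scores use the random background probes as reference.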

[2] = test system: LXRa:RXRa (NR concentration 270 nM, RXRa partner concentration 90 nM)
Procedure, shortened: as §1

[3] = test system: LXRa homodimer (NR concentration 270 nM)
Procedure, shortened: as §1

[4] = test system: LXRb:RXRa (NR concentration 270 nM, RXRa partner concentration 90 nM)
Procedure, shortened: as §1

[5] = test system: LXRb homodimer (NR concentration 270 nM)
Procedure, shortened: as §1

[6] = test system: PPARa:RXRa (NR concentration 270 nM, RXRa partner concentration 90 nM)
Procedure, shortened: as §1

[7] = test system: PPARg:RXRa (NR concentration 180 nM, RXRa partner concentration 90 nM)
Procedure, shortened: as §1

[8] = test system: PPARg:RXRa 270nM:90nM, anti-RXR (NR concentration 270 nM, RXRa partner concentration 90 nM)
Procedure, shortened: as §1

[9] = test system: PPARg:RXRa 30nM:10nM, anti-RXR (NR concentration 30 nM, RXRa partner concentration 10 nM)
Procedure, shortened: as §1

[10] = test system: PPARg:RXRa 90nM:30nM, anti-RXR (NR concentration 90 nM, RXRa partner concentration 30 nM)
Procedure, shortened: as §1

[11] = test system: PPARg:RXRa DBDmut IVT, anti-RXR (DBD mutation: RXRa K156A/R161A, NR concentration 270 nM, RXRa partner concentration 90 nM)
Procedure, shortened: as §1

[12] = test system: PPARg:RXRa IVT, anti-PPARg (NR concentration 270 nM, RXRa partner concentration 90 nM)
Procedure, shortened: as §1

[13] = test system: PPARg DBDmut:RXRa IVT, anti-PPARg (DBD mutation: PPARg1 K132A/R137A, NR concentration 270 nM, RXRa partner concentration 90 nM)
Procedure, shortened: as §1

[14] = test system: PPARg DBDmut IVT, anti-PPARg (DBD mutation: PPARg1 K132A/R137A, NR concentration 270 nM)
Procedure, shortened: as §1

[15] = test system: PPARg homodimer (NR concentration 180 nM)
Procedure, shortened: as §1

[16] = test system: PXR:RXRa (NR concentration 270 nM, RXRa partner concentration 90 nM)
Procedure, shortened: as §1

[17] = test system: PXR homodimer (NR concentration 270 nM)
Procedure, shortened: as §1

[18] = test system: RARa:RXR (NR concentration 270 nM, RXRa partner concentration 90 nM)
Procedure, shortened: as §1

[19] = test system: RARa homodimer (NR concentration 270 nM)
Procedure, shortened: as §1

[20] = test system: RARb:RXRa (NR concentration 270 nM, RXRa partner concentration 90 nM)
Procedure, shortened: as §1

Sequence | PBM binding z-score [1] | PBM binding z-score [2] | PBM binding z-score [3] | PBM binding z-score [4] | PBM binding z-score [5] | PBM binding z-score [6] | PBM binding z-score [7] | PBM binding z-score [8] | PBM binding z-score [9] | PBM binding z-score [10] | PBM binding z-score [11] | PBM binding z-score [12] | PBM binding z-score [13] | PBM binding z-score [14] | PBM binding z-score [15] | PBM binding z-score [16] | PBM binding z-score [17] | PBM binding z-score [18] | PBM binding z-score [19] | PBM binding z-score [20]
CCAGACAGGTGAGAAGGTAACTCCGCCTCGATTA | -0.167 | -0.237 | 0.189 | -0.163 | -0.188 | 0.436 | 0.351 | 0.504 | -0.516 | 0.193 | 1.06 | 0.448 | -0.414 | -1.08 | 0.567 | -0.515 | -0.154 | 0.0222 | 0.152 | 0.539
ATCTCTAGGTAAGACTCAGTTCAGTGCAGAACGC | 0.385 | 0.334 | 0.807 | 0.371 | 0.594 | 0.349 | 0.209 | 0.0288 | 0.281 | 0.195 | 1.92 | 1.08 | 0.985 | 1.26 | 1.53 | 1.14 | 1.56 | 0.346 | 1.16 | 0.33
TAGCCTAGGTCATGCGGGCCCGTATAGTGTCGGC | 3.96 | 3.12 | 0.169 | 1.59 | 0.214 | 3.37 | 1.74 | 2.29 | 0.0314 | 1.22 | 1.87 | 3.05 | -0.348 | 0.0155 | 0.405 | 1.07 | -0.531 | 2 | -0.428 | 3.62
CGTCCAAGATCAAGGTCAGTGAAAGAGACTCGAA | 1.53 | 1.53 | 0.459 | 1.7 | -0.296 | 2.7 | 0.906 | 1.19 | 0.0233 | 0.76 | 1.25 | 1.67 | -0.223 | -0.447 | 1.25 | 1.82 | 0.628 | 2.07 | 0.651 | 3.28
CCTACTGTGCCAAAAAGGTCATTGATGCCGATAA | 4.4 | 4.59 | 4.4 | 4.55 | 1.59 | 4.73 | 3.18 | 3.69 | 1.41 | 3 | 3.31 | 3.57 | 0.316 | 0.475 | 3.9 | 4.76 | 2.5 | 5.24 | 2.59 | 3.99
CGCCCAAGGTCAAAGGTCAGTGAAGAGATGACGG | 8.13 | 6.57 | 3.09 | 6.44 | 1.72 | 7.07 | 10.1 | 8.16 | 7.42 | 8.6 | 3.58 | 5.36 | 0.645 | 0.0371 | 3.28 | 7.03 | 1.41 | 8.49 | 1.99 | 6.04
AGAATGAGGTTATACGTAGAGCAGGGAAGAAAGT | 2.07 | 1.8 | -0.116 | 1.59 | 0.336 | 2.98 | 1.76 | 2.08 | 0.738 | 1.52 | 3.85 | 2.15 | 1.23 | 1.06 | 1.79 | 1.13 | 0.781 | 1.57 | 0.0508 | 1.51
CCGACTGGGGCAAAGATTACCATACTCAGTACGA | -0.494 | -0.583 | -0.45 | -0.138 | -1.19 | 1.89 | 4.52 | 5.48 | 3.98 | 6.06 | 4.42 | 3.1 | -0.00287 | -0.543 | 0.462 | -0.644 | -0.342 | -0.848 | -0.293 | 0.284
CCTAGCAGGCCAGGGTCACGCAAGCATTTCGCTT | 4.27 | 3.3 | -0.658 | 3.24 | -0.358 | 4.73 | 3.11 | 3.95 | 0.595 | 2.58 | -0.356 | 1.95 | -1.04 | -1.59 | 1.16 | 3.96 | -0.56 | 4.99 | -0.191 | 3.4
ATATGTAGGTTACATCCGGGTAATTCAGGCTATG | 0.626 | 5.83 | 1.24 | 3 | 0.708 | 3.26 | 5.44 | 4.35 | 1.75 | 3.32 | 7.57 | 7.21 | 4.3 | 3.2 | 1.34 | 0.541 | 0.614 | 1.19 | 0.484 | 1.22
AGAATGAGGTTATTAAGATCAGGGAATTGCGGTC | 1.82 | 1.51 | 0.178 | 1.26 | -0.237 | 2.39 | 1.44 | 1.72 | 0.425 | 0.999 | 3.22 | 2.5 | 1.04 | 0.418 | 1.11 | 1.48 | 0.762 | 1.56 | 0.273 | 1.46
TCTTGTAGATCAGCAGGAGGTTAAGAAAGATCGA | -0.201 | 0.985 | -0.411 | 0.538 | -0.736 | 1.03 | -0.21 | 1.36 | 2.16 | 1.74 | 1.2 | 0.727 | 0.985 | 0.0884 | -0.244 | 0.907 | -0.404 | 0.574 | -0.978 | 0.468
ATATATAGGTTAGCTGGGGTCATTCAGACTAGGC | 4.53 | 6.18 | 3.51 | 5.39 | 2.03 | 5.2 | 5.62 | 5.43 | 2.62 | 4.79 | 6.82 | 5.96 | 2.35 | 1.71 | 2.62 | 6.52 | 3.94 | 5.27 | 2.07 | 3.21
GCGACTGGGGCAAAGCAGGGTACCATAAGGTTGG | -0.153 | -0.295 | -0.964 | -0.249 | -1.01 | 0.981 | 0.93 | 0.904 | -0.207 | 0.227 | 3.87 | 3.24 | -0.359 | -0.643 | -0.201 | -0.102 | -0.367 | 0.315 | -0.579 | 0.894
